Compound activity from PubChem BioAssay.
Hits are enriched below; roughly 5.4% of the tested compounds scored in any of these assays.
MIN6 prolif: induces beta-cell replication in MIN6 cells; AID 2380; proliferation, % at 10 µM; MIN6 cells proliferation, ATPlite luminescence, 48 h; cells starved in 0.2% serum; 100% = growth in 10% serum; 330,000 compounds, 0.29% hits;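 active means compounds whose signal lies at least 3.5 SD above the mean of all wells on their plate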;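 further: 0% = DMSO-treated cells in low-serum medium and 100% = 10% serum control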
PfM18AAP inh: PfM18AAP enzyme inhibition. recombinant PfM18AAP, H-Glu-NHMec fluorogenic cleavage. inhibition, % at 7.35 µM. 290,000 compounds, 1.2% hits;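 active means inhibition above the campaign mean inhibition over all tested compounds plus 3 SD, cut at about 28% in these data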;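 further: 0% = plate median of test compound wells and 100% = 2 mM ZnCl2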
SMARCA2 act: SMARCA2 function activation, primary screen; MG213 cells, MMTV-luciferase reporter, dexamethasone, overnight; activation, % at 9.1 µM; 370,000 compounds, 1% hits; AID 652017; in the data active means activation above about 7.8%;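 further: 0% = vehicle wells and 100% = reference activator wells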
GASC-1 inh: human JMJD2C demethylase inhibition | GST-JMJD2C(1-420) H3K9me3 demethylation, DELFIA europium | inhibition, % at 2.35 µM | 330,000 compounds, 0.069% hits;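 active means more than half of a compound's replicate wells show inhibition beyond 50%, single wells judged on their own value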;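 further: signal counts dimethyl H3K9 product captured on neutravidin plate; 0% = median of DMSO wells and 100% = 0.3 times that DMSO median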
Target sequence (Q9H3R0 1-420 limits assumed): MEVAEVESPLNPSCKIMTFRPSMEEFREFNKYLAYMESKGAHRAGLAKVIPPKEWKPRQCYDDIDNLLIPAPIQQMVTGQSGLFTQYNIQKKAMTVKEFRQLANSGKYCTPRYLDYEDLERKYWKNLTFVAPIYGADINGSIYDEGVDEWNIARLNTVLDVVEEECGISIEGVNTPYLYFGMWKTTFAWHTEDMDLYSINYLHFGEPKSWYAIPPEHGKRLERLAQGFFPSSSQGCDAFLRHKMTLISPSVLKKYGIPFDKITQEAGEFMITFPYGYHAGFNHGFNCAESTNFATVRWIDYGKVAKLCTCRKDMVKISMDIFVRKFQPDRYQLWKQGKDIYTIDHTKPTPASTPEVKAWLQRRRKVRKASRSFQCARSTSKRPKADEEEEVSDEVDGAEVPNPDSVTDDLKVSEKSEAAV
Granule exo inh: blocks lytic granule exocytosis; 360,000 compounds, 0.66% hits; TALL-104 LAMP-1 surface exposure, flow cytometry; cells stimulated with thapsigargin and PMA; inhibition, % at 10 µM;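 active means inhibition above about 55%, limit read from the data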
ALR inh: human ALR oxidase inhibition via reduced H2O2. purified ALR, DTT oxidation, H2O2 HRP-luminol luminescence. inhibition, % (concentration not given with the values). 290,000 compounds, 3.8% hits. AID 485317;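 active means mean replicate inhibition above about 79%, with every replicate also reaching it, limit read from the data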
Target sequence (P55789 whole entry, looked up): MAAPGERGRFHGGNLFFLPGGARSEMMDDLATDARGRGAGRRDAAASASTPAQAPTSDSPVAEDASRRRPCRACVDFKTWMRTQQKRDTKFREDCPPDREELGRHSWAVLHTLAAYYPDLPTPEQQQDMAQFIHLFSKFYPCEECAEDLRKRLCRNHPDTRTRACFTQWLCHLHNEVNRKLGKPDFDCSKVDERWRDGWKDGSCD
Granule exo CP1: blocks lytic granule exocytosis | shares compounds with Granule exo inh | TALL-104 cells, LAMP-1 externalization, flow cytometry; stimulated with PMA plus thapsigargin | inhibition, % at 10 µM | 1,500 compounds, 11% hits | AID 651954; in the data active means inhibition above about 60%;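 further: 0% = stimulated vehicle wells and 100% = unstimulated wells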
Numbers without * were called inactive; ? = inconclusive; · = no result shown.

SMILES | MIN6 prolif | PfM18AAP inh | SMARCA2 act | GASC-1 inh | Granule exo inh | ALR inh | Granule exo CP1
C=C(C)CSc1nc2sc(C)c(C)c2c(=O)n1C | · | · | -3.2 | · | · | · | ·
CC(=O)Nc1ccc(SC[C@H](CC(C)C)N2CCN(CCc3ccccc3)CCC2=O)cc1 | -4.6 | · | -0.6 | 2.0 | 66.0* | 98.8* | -3.4
CCCn1c(Nc2nc3ccccc3n2C)nc2ccccc21 | -5.5 | -7.0 | -3.3 | -2.9 | 1.6 | 34.3 | ·
CCCCn1c(-c2nonc2NC(=O)c2ccccc2Cl)nc2ccccc21 | · | · | -3.7 | · | 77.1* | · | -14.4
CC(=O)N1CCN(C2=Nc3ccccc3Sc3ccccc32)CC1 | · | · | 6.8 | · | · | · | ·
O[C@H](COc1ccc(F)cc1)CN1CCC(C(O)(c2ccccc2)c2ccccc2)CC1 | · | · | 3.3 | · | · | · | ·
Cc1ccccc1NC(=O)c1c(C)[nH]c(=S)c(C#N)c1-c1ccc(Cl)cc1 | -2.9 | 9.0 | 0.6 | -0.8 | -1.7 | 10.4 | ·
CCCN1CC(=O)N2C(c3ccccc3)c3[nH]c4ccccc4c3C[C@H]2C1=O (stereo partly specified) | 2.1 | 1.9 | -2.4 | -7.2 | -1.3 | -6.2 | ·
CN(C)CCCNc1ncnc2oc(-c3ccccc3)c(-c3ccccc3)c12 | -3.6 | 5.0 | -0.7 | 8.5 | 58.9* | -6.8 | 4.3
O=[N+]([O-])c1ccc(-c2nnc(CNC3CCCC3)o2)cc1 | 5.0 | 2.0 | -2.8 | -12.4 | 2.0 | -16.1 | ·
Cc1cc(C(=O)N(C)CC(=O)Nc2ccccc2C(F)(F)F)c(C)o1 | 2.3 | -11.8 | -3.1 | -1.4 | 61.7* | -2.2 | -14.4
CCC(C)/C(C)=N/NC(=O)c1ccc(CSc2nc3ccccc3s2)cc1 (stereo unspecified) | 0.0 | -7.6 | -0.4 | -0.6 | -2.7 | 42.4 | ·
Cc1ccc(-n2cc(-c3ccccc3)c3c(N4CCN(C)CC4)ncnc32)cc1 | -6.5 | -3.0 | -4.8 | 10.5 | 69.0* | -97.9 | 6.8
COc1ccc(C(O)c2nc(-c3ccc4ccccc4c3)cs2)cc1 (stereo unspecified) | · | · | -1.0 | · | -2.0 | · | ·
COc1cccc(N2C(=O)CC(Sc3nc(C)cc(C)n3)C2=O)c1 (stereo unspecified) | 2.4 | -13.6 | 1.0 | -27.6 | -13.3 | -0.8 | ·
O=C(CCCc1ccccc1)Nc1cccc([N+](=O)[O-])c1 | -0.1 | 7.2 | 1.3 | 4.9 | 57.0* | · | -12.7
COc1ccc(/C=N/S(=O)(=O)c2cccs2)cc1 | -0.5 | -17.0 | -1.6 | 7.1 | 4.3 | -0.2 | ·
Cc1ccc(Cl)cc1-c1cc(C(=O)NCc2ccc(C(F)(F)F)cc2)[nH]n1 | · | · | -3.8 | · | 96.2* | · | 102.6*
C[C@H](CO)N1C[C@H](C)[C@@H](CN(C)S(C)(=O)=O)Oc2ccc(N(C)C)cc2C1=O | 0.9 | · | 1.7 | 47.0 | 60.0* | 5.6 | -12.1
CCN(Cc1ccccc1OC)CC1CCCN(CCc2cccc(OC)c2)C1 (stereo unspecified) | -2.6 | 2.8 | -2.5 | -8.7 | 63.0* | -5.3 | -10.7
CCCC(=O)OC[C@H]1CN(C2CCCC2)S(=O)(=O)c2c(F)cccc2O1 | · | · | -2.0 | · | · | · | ·
Cc1cc(/C(N)=N/OC(=O)c2ccc(Cl)cc2)no1 | -3.0 | 3.4 | 3.9 | 8.9 | -4.2 | -3.7 | ·
Fc1ccc(CN2CCN(c3ncnc4scc(-c5ccccc5)c34)CC2)cc1 | -6.5 | 4.6 | -2.9 | -31.6 | 74.5* | 17.1 | -5.2
Cc1cc(C)cc(OC(C)C(=O)Nc2ccc3c(c2)n(C)c(=O)n3C)c1 (stereo unspecified) | -4.4 | -11.8 | -1.9 | 6.0 | -3.6 | -12.5 | ·
COc1cc(SC)ccc1C(=O)NCCc1c[nH]c2ccccc12 | -1.6 | 1.8 | 1.6 | -3.8 | 62.5* | · | -3.8
SMILES | MIN6 prolif | PfM18AAP inh | SMARCA2 act | GASC-1 inh | Granule exo inh | ALR inh | Granule exo CP1
CC(C)(C)NC(=O)c1cc(C(C)(C)C)c(O)c(C(C)(C)C)c1 | 0.0 | 5.7 | -3.9 | 4.4 | -1.8 | -2.6 | ·
Cc1nc2n[nH]c(N)c2c2c1COC(C)(C)C2 | -0.8 | -22.4 | 0.9 | 3.0 | -3.7 | 62.3 | ·
COc1ccccc1N(CC(=O)NCCc1ccccc1)C(=O)CCC(=O)Nc1cc(C)ccn1 | 3.1 | -2.5 | -0.8 | -6.2 | 62.2* | · | -14.2
CCN1CCN(CCCNC(=O)C2CCN(c3nnc(-n4cccc4)s3)CC2)CC1 | -2.5 | 1.6 | -0.6 | 3.0 | -1.1 | -3.8 | ·
COc1ccccc1/C=C/c1onc(C)c1S(=O)(=O)N1CCC(C(=O)NC2CCCCCC2)CC1 | -5.0 | 9.6 | 1.9 | -3.8 | 70.2* | -2.2 | -4.2
Cc1cc(C)c(CN2CCN(CCCn3cnc(C(=O)Nc4ccc(C)c(C)c4)n3)CC2)c(C)c1 | · | · | -3.0 | · | 57.0* | · | 15.1
S=C(NCCCN1CCOCC1)N1CCN(c2nc(-c3ccc(Cl)cc3)cs2)CC1 | -5.6 | -2.1 | -7.4 | -9.7 | 76.6* | -9.8 | 46.9
CCOC(=O)c1c(NC(=O)COc2ccccc2OCC)sc2c1CC(C)(C)NC2(C)C | -6.8 | · | · | -2.3 | 67.5* | -0.7 | 100.4*
c1ccc(-c2c[nH]c3cccc(C4CCCCC4)c23)cc1 | · | · | -1.0 | · | · | · | ·
CCN1CCc2c(sc(NC(=O)Cc3ccccc3)c2C(N)=O)C1 | -1.2 | -1.9 | -1.5 | -7.2 | 0.0 | -1.9 | ·
COc1ccc(-c2csc3ncnc(N4CCN(c5ccccc5OC)CC4)c23)cc1 | -4.3 | 1.6 | -5.0 | -0.6 | 87.9* | -5.4 | -10.1
Cc1cc(NC(=O)CCN2CCN(C/C=C/c3ccccc3)CC2)ccc1Br | -5.1 | -0.2 | -5.1 | -5.7 | 60.4* | -7.3 | -1.1
NC(c1csc(Nc2ccc(C(=O)NCCCO)cn2)n1)c1ccccc1Cl (stereo unspecified) | · | · | 4.6 | · | 13.5 | · | ·
O=C(O)C1CCN(C(=O)COc2ccc3c(c2)oc(=O)c2ccccc23)CC1 | -3.3 | -2.7 | 1.0 | ? | -1.9 | -24.5 | ·
COc1ccc(CCN2CCCC(CN(C)Cc3cc(OC)ccc3OC)C2)cc1 (stereo unspecified) | -4.5 | 1.4 | -2.4 | 2.8 | 71.8* | -4.5 | -13.6
O=P(c1ccccc1)(c1ccccc1)C(O)c1ccc(Br)cc1 (stereo unspecified) | 1.2 | -7.9 | -2.5 | 4.1 | 59.6* | 0.8 | -12.4
CN(C)C(=O)c1ccc(NC(=O)COC(=O)C2(c3ccccc3)CCCC2)cc1 | -4.2 | · | -2.1 | 0.5 | 76.5* | -1.8 | -4.7
c1ccc(-c2csc3ncnc(N4CCN(Cc5ccc6c(c5)OCO6)CC4)c23)cc1 | -6.5 | 3.3 | 0.7 | -11.9 | 76.5* | -9.2 | -4.2
Cc1cccc(CN2CCSCCS2(=O)=O)c1 | · | · | -3.7 | · | · | · | ·
CCOC(=O)C1=C(C)NC2=C(C(=O)CCC2)C1c1ccc(N(C)C)cc1 (stereo unspecified) | -2.1 | 0.9 | -1.6 | -0.3 | 1.3 | 73.6 | ·
